# Unmarked numbers belong to inactive results. Calls of active or inactive are those of the source.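 Rule for the calls, unless noted: active = mean inhibition above 46.5%, the solvent-only control mean plus 3 SD; inactive = the rest.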
# What was measured:
# [1] = test system: transactivating tegument protein VP16 (Human herpesvirus 1); experiment: VP16 transactivation reporter inhibitors, counter-screen for SRC2 inhibitor project, cell-based, luminescence, single concentration (AID 652007; in the data active = inhibition above about 36%); settings: cell-based VP16 transactivation luciferase reporter, at 8.9 µM, active compounds read high
# [2] = target: Nuclear receptor coactivator 2 (Homo sapiens) (UniProt Q15596); experiment: SRC2 coactivator transcriptional activity inhibitors, confirmation, cell-based, luminescence, HEK293, triplicate (AID 652008); settings: HEK293 GAL4-SRC2 luciferase reporter, at 8.9 µM, active compounds read high;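 note: 0% = DMSO-treated cells and 100% = Gossypol at 36 µM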
# Nuclear receptor coactivator 2 (Homo sapiens), sequence (Q15596 whole entry, looked up, the tested form may be a part): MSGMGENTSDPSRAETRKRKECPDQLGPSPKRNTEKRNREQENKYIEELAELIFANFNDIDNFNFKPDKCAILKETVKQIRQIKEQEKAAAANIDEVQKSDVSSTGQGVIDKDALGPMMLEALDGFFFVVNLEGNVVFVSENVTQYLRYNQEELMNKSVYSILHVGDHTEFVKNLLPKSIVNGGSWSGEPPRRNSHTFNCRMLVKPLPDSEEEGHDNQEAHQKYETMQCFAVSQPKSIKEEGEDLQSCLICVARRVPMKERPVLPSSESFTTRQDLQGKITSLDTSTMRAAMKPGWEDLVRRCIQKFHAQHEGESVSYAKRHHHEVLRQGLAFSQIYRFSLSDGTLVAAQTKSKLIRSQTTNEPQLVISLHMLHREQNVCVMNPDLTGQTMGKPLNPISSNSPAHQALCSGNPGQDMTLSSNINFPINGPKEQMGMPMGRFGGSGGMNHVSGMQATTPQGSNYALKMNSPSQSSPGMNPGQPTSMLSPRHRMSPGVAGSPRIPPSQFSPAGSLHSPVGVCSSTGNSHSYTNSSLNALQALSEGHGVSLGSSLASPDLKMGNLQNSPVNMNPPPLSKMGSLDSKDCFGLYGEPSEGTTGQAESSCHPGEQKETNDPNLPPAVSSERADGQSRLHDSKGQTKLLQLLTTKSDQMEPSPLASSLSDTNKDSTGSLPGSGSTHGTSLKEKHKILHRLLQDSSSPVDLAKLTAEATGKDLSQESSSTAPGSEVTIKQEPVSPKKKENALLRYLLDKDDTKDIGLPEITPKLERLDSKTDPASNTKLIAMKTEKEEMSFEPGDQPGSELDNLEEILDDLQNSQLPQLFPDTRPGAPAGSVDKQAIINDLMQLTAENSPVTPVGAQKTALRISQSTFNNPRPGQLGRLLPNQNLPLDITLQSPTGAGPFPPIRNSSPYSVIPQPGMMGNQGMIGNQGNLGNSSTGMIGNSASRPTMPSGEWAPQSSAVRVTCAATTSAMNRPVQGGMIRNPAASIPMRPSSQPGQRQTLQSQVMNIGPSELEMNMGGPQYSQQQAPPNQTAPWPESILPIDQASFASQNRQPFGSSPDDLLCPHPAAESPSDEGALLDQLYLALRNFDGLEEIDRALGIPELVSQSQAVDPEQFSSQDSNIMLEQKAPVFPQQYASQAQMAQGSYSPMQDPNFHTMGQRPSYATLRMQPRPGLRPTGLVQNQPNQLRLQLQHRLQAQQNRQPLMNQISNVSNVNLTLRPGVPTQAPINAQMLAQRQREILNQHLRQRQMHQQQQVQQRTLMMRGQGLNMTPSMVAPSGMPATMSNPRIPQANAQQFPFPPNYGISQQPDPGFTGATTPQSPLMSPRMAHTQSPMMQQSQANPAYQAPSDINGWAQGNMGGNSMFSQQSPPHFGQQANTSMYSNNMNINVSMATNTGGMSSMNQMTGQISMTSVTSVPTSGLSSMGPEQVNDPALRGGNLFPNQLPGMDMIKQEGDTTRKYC
SMILES,inhibition [1],inhibition [2]
CCOc1ccc(-c2cc(CCCC(=O)NCc3ccco3)no2)cc1,16.9%,37.5%
COc1cc(NC(=O)c2cccs2)c(C(=O)OCC(=O)c2cc(C)n(-c3ccccc3)c2C)cc1OC,27.5%,67% (active)
Cc1nc([N+](=O)[O-])c(Br)n1Cc1ccccc1,3.69%,11.9%
COc1ccc(NS(=O)(=O)c2ccc(OC)c(N(C)S(=O)(=O)c3ccc(Cl)cc3)c2)cc1,17.3%,31.2%
Cc1cccc(N2CC(C(=O)NC3CCCCCC3)CC2=O)c1C (centres undefined),-3.4%,-3.61%
O=C(Cn1cnc2ccccc21)N/N=C/C(Br)=C/c1ccccc1,-14%,-5.7%
COc1ccc(OC)c(-n2nnnc2SCC(=O)Nc2cc(C)ccc2OC)c1,-22.1%,2.63%
CCC1CN(C(=O)NCc2cccc(OC)c2)c2ccccc2O1 (centres undefined),-11.8%,-14.7%
CCC1CCCCN1S(=O)(=O)c1ccc(NC(=O)c2nc(S(C)(=O)=O)ncc2Cl)cc1 (centres undefined),96.7% (active),72.7% (active)
CC(Oc1ccc(Cl)cc1Cl)C(=O)NCCCn1ccnc1 (centres undefined),-8.12%,-15.5%
O=C(CSCCO)Nc1ccc(C23CC4CC(CC(C4)C2)C3)cc1,-57.7%,41.9%
COc1ccc(C)cc1Nc1n[n+](-c2ccccc2)c(-c2c(Cl)cccc2Cl)s1,19.4%,22.7%

# From PubChem BioAssay
